Laboratory results: PubChem BioAssay (NCI)
The panel holds about 83,000 compounds, 20% with a hit somewhere; the sample as a whole holds those more often.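 Single-concentration screen, 48 h exposure, 96-well plates. Endpoint: percent growth. Below 10 = active.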 Values without a mark were called inactive. Calls of active or inactive are those of the source.

Columns and labels:
Assay in all cases: NCI-60 one-dose screen, 48 h (100 = growth as untreated, 0 = no growth, -100 = all killed)
SK-MEL-2 melanoma = conditions: 10 µM unless noted
EKVX NSCLC = conditions: 10 µM
SN12C renal = conditions: 10 µM unless noted
UO-31 renal = conditions: 10 µM unless noted
TK-10 renal = conditions: 10 µM unless noted
CCRF-CEM leukemia = conditions: 10 µM
MOLT-4 leukemia = conditions: 10 µM unless noted
ACHN renal = conditions: 10 µM unless noted
CAKI-1 renal = conditions: 10 µM unless noted
A498 renal = conditions: 10 µM unless noted

SMILES	growth (SK-MEL-2 melanoma)	growth (EKVX NSCLC)	growth (SN12C renal)	growth (UO-31 renal)	growth (TK-10 renal)	growth (CCRF-CEM leukemia)	growth (MOLT-4 leukemia)	growth (ACHN renal)	growth (CAKI-1 renal)	growth (A498 renal)
CCCNC(=O)Oc1ccc(/C(=C(/C)Cc2ccc(OC)cc2)c2ccc(OCCN3CCCC3)cc2)cc1	98.8%	70.1%	71.3%	50.3%	83.4%	50.7%	52.8%			
COc1ccc(-c2cc(C#N)c(NNC(C)=O)[nH]2)cc1	102%	112%	113%	96.2%		-0.558% (active)	46%	103%	107%	123%
CCN(CC)c1ccc2nc3ccc(N=Nc4ccc(O)cc4)cc3[n+](-c3ccccc3)c2c1	76.8%	77.6%	75.5%	48.5%	66.6%	12.8%	18.1%		90.5%	75%
COc1cc2c(/C=C3\C(=O)Nc4ccc(Br)cc43)c(Cl)n(C)c2cc1C	29.7%	42.1%	35.5%	31.6%		-11.7% (active)	4.36% (active)	29.5%	69.7%	3.37% (active)
COc1cc([C@@H]2c3cc4c(cc3[C@H](O)[C@H]3COC[C@@H]23)OCO4)cc(OC)c1OC	89.3%	109%	90.5%	53.9%			76.6%	78.2%	62.3%	
CCCNC(=O)Oc1ccc(/C(=C(/CC)Cc2ccccc2)c2ccc(OCCN(CC)CC)cc2)cc1	101%	79.3%	78.6%	51.5%	85.8%	57.7%	46.9%			
O=C(O)CC1Cc2ccccc2C1C(=O)O (stereo not given)	101%	105%	95.2%	79.6%	96.5%	85.7%	82.3%		104%	90.3%
Cc1nc(N)sc1C(=O)NCCO	12.8%	113%	101%	80.2%	112%	60.6%	155%			119%
C/C(CCC(=O)O)=N/Nc1ccc([N+](=O)[O-])cc1	26.9%	63.1%	77.1%	39%		18.2%		36.3%	25.7%	75.8%
Cn1cnc2nc[nH]c2c1=S	106%	113%	94.8%	71.2%	88.4%	98.7%			97.9%	
Cc1c([C@H](C(Cl)Cl)[C@H](O)[C@H]2C[C@H](C)C(=O)O2)ccc2c1C(=O)[C@H]1[C@H]2C[C@@H](Br)[C@@]23O[C@@H](CO[C@H]2O)CC13C (stereo not given in full)	74%	27.7%	25.1%	56.2%		17.2%	16.4%	45.9%	-31.4% (active)	-22.6% (active)
CC(=O)Nc1ccc(CC#N)cc1Br	106%	112%	107%	95%	96.4%	107%	118%		96.5%	79.9%
CC(=O)/C(=C\c1c(-c2ccccc2)[nH]c2ccccc12)S(=O)(=O)c1ccccc1	-27.9% (active)	27.9%	5.37% (active)	14%	10.2%		-35.5% (active)			
CN1C(=O)C(=Cc2coc3ccc(Br)cc3c2=O)C(=O)N(C)C1=O	111%	109%	90.3%	77.3%	108%		126%	96.8%		
COc1ccc(-c2nc(Nc3nc4ccccc4[nH]3)nc(N)c2C#N)cc1	97.6%	92.4%	90.8%	72.9%	95.9%	95.4%	95%		93.3%	119%
CCOC(=O)C1=C(C(F)(F)F)NC(=S)NC1CN1C(=O)c2ccccc2C1=O (stereo not given)	100%	113%	105%	98.1%	107%	40.7%	93.7%			133%

SMILES	growth (SK-MEL-2 melanoma)	growth (EKVX NSCLC)	growth (SN12C renal)	growth (UO-31 renal)	growth (TK-10 renal)	growth (CCRF-CEM leukemia)	growth (MOLT-4 leukemia)	growth (ACHN renal)	growth (CAKI-1 renal)	growth (A498 renal)
Clc1ccc(N/N=C(\c2ccccc2)c2ccccn2)nc1	36.4%	15.2%	15.7%	2.2% (active)	52.1%	1.1% (active)	2.34% (active)		6.96% (active)	-14.2% (active)
COC(c1ccccc1)C(Br)C(=O)c1ccccc1 (stereo not given)	95.7%	103%	94.3%	75.8%		69.9%	98%	94.6%	85%	98.6%
COc1ccc(-c2nc(SCC(C)C)nc(Nc3ccc([N+](=O)[O-])cc3)c2C#N)cc1	105%	98.5%	72%	79.7%	73%	78.1%	92.2%			89.8%
COc1cc(-c2c3c(cn2CCN2CCCCC2)-c2oncc2CC3)cc(OC)c1OC	106%	102%	101%	80.2%	100%	103%	100%		87%	90.9%
CC1(C)NCCC[C@]2(C)[C@H]3CC=C4[C@@H]5C[C@](C)(COC(=O)c6ccccc6C(=O)O)CC[C@]5(C)CC[C@@]4(C)[C@]3(C)CC[C@@H]12	83.5%	86.7%	65.5%	87.4%	36%	35.8%	20.5%		86%	107%
Oc1ccc(N=Nc2ccc(N=Nc3ccccc3)cc2)cc1	47.3%	39.8%	57.1%	15.8%	48.5%	6.69% (active)	4.57% (active)			
COc1cc2ncnc(-n3ncc4cc(NC(=O)Nc5ccccc5)ccc43)c2cc1OC	-4.23% (active)	-1.75% (active)	3.79% (active)	-44.4% (active)		22.9%	3.89% (active)	17.1%	16.1%	-33.4% (active)
COc1cc(Cn2ccc3c2-c2oncc2CC3)cc(OC)c1	28.8%	53.9%	38%	28.8%	61.7%	30.1%	38.4%		23.3%	32.4%
Nc1cc(N)c2nc(-c3ccccc3)c(NCCc3ccc(Cl)c(Cl)c3)nc2c1	-62.7% (active)	-100% (active)	-96.6% (active)	-93% (active)	-92.5% (active)	-66.1% (active)	-16.4% (active)		-92.4% (active)	-34.4% (active)
N#CC1=C(N2CCOCC2)NC2c3ccccc3Sc3ccccc3N2C1=N (stereo not given)	108%	92.8%	103%	72.9%		82.7%	120%	91.5%	94%	
COC(=O)Nc1nc2ccc(C(=O)c3ccccc3N(C)C3COC3)cc2[nH]1	24.2%	53.6%	44.1%	39.9%		8.11% (active)	30.3%	40.5%	45.2%	9.85% (active)
CCCCCCNC(=O)Oc1ccc(/C(=C(/C)Cc2ccc(OC)cc2)c2ccc(OCCN3CCCCC3)cc2)cc1	101%	81.9%	80.1%	58.5%	89.8%		69.3%	99.5%		
OC(c1ccccc1)(c1ccccc1)C(F)(F)F	97.7%	102%	94.9%	98.1%			102%	94.8%	97.8%	
Nc1cc(N)c2nc(NCCc3ccc(Cl)c(Cl)c3)cnc2c1	54.9%	28.6%	16.5%	55.8%		-63.3% (active)		62.6%	133%	
CCOc1nc(-c2ccccc2)cc2c(O)c(C(=O)N/N=C/c3ccccc3O)[nH]c(=O)c12	61.3%	97.3%	115%		140%	69.4%	17.1%	107%		102%
CCOP1(=O)CC(C)=C(Cl)C(P(=O)(O)O)C1 (stereo not given)	109%	102%	99.3%	42.5%		-35.6% (active)	89.9%		110%	113%
